# Experimental data from ChEMBL document CHEMBL1157539, “Thousands of chemical starting points for antimalarial lead identification” (Nature, 2010).
# Test system: HepG2
# Test: GSK_TCMDC: Percent inhibition of human HepG2 cell line. Test compounds present at 10uM.
# Assay type: functional
row,Structure (SMILES),Inhibition [%]
1,Br.CCCCCCCn1c2c(c(=N)c3c1CCC3)CCCC2,46
2,COc1ccc(NC(=O)CCNc2cc(C)nc(NCc3ccccc3C)n2)cc1.O=C(O)C(F)(F)F,7
3,Br.C=CCNC(CCCCC)c1ccc(OCCOc2ccc(C(CCCCC)NCC=C)cc2)cc1 (centres undefined),100
4,CCCCCCCCNCc1c(O)ccc2ccccc12.Cl,0
5,CC1(C)N=C(N)N=C(N)N1OCCCc1ccccc1.Cl,64
6,COC(=O)C1=CNC=C(C(=O)OC)C1c1ccc(Cl)c([N+](=O)[O-])c1,0
7,CCCCCCOc1ccc(/C(N)=N\Cc2ccccc2)c2c1CCCC2.Cl,62
8,CCOc1cc(Cl)c(C(C)NC(=O)c2cccc(OC)c2)cc1OCC (centres undefined),29
9,CCCOc1cc(OCCC)cc(-c2ccc(C(=O)Nc3ccc4ccc(C)nc4c3)c(=O)[nH]2)c1,11
10,COc1ccc(-c2ccc(S(=O)(=O)Nc3cc4c(cc3OC(C)C)CCN(C)CC4)cc2)cc1.Cl,16
11,Cc1cc(OCCCN2CCC(NS(=O)(=O)c3cccc(Br)c3)CC2)c2ccccc2n1,28
12,Cc1ccc(CNC(=O)[C@H](Cc2ccccc2)Nc2cc(C)nc(NCc3ccccc3C)n2)cc1.O=C(O)C(F)(F)F,23
13,Cc1ccc2[nH]c(-c3ccccc3)cc(=NN=Cc3cccnc3)c2c1,12
14,CCNC[C@H]1CCCN1CCOc1ccc(-n2cnc3cc(-c4ccc(Cl)cc4)sc3c2=O)cc1OC.O=C(O)C(F)(F)F,53
